# Only some compounds are listed: those with a hit (about 4.1% of all), similar ones and a draw of the others.
# DAX1 inh-1 = DAX1 (NR0B1) inhibitors on StAR promoter, primary screen, cell-based, luminescence, SF-1 (NR5A1), full-length DAX-1 | inhibition, % at 6.8 µM | 370,000 compounds, 1.1% hits | HEK293T StAR-luciferase reporter, SF-1/DAX-1 repression relief;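 active means inhibition above the mean over all tested compounds plus 3 SD, cut at about 3.6% in these data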;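 further: 0% = DAX-1 cells with DMSO and 100% = cells lacking DAX-1 with DMSO; higher inhibition means more luminescence from relief of DAX-1 repression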
# DAX1 inh-2 = DAX1 (NR0B1) inhibitors, primary screen, cell-based, HEK293, Gal4-DAX1, luciferase luminescence; inhibition, % at 6.75 µM; HEK293 Gal4-DAX1 luciferase reporter; AID 504766, 2011; 340,000 compounds, 0.99% hits;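 active means inhibition above the mean over all tested compounds plus 3 SD, cut at about 4.2% in these data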;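 further: 0% = DAX1-transfected cells with DMSO and 100% = empty-vector control cells with DMSO; inhibition shows as a rise in luminescence from relieved DAX1 repression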
# Target sequence (P51843 207-470 limits assumed): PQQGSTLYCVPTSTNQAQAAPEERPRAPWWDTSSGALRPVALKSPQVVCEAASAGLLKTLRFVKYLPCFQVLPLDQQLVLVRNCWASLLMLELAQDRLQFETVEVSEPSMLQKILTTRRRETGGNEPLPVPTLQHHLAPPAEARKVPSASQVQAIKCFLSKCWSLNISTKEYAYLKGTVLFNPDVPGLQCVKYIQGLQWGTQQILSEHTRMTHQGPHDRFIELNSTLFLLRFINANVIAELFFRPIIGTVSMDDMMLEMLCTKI
# hcDAF-12 act = H. contortus DAF-12 nuclear receptor activators, primary screen, cell-based, luminescence, HEK293, lit1-tk-luc reporter; AID 652067, 2013; 370,000 compounds, 1.4% hits; HEK293 hcDAF-12 lit1-tk-luc reporter; 0% DMSO, 100% Δ7-dafachronic acid; activation, % at 6.8 µM;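 active means activation above the mean of all tested compounds plus 3 SD, cut at about 5.5% in these data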;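 further: 100% = response to 3 µM Δ7-dafachronic acid high control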
# ssDAF-12 act = S. stercoralis DAF-12 nuclear receptor activators, primary screen, cell-based, luminescence, HEK293, GRIP1 co-expression, lit1-tk-luc. Nuclear hormone receptor DAF-12 (Strongyloides stercoralis). HEK293 ssDAF-12/GRIP1 lit1-tk-luc reporter; % of 3 µM dafachronic acid response. activation, % at 6.8 µM. 370,000 compounds, 1% hits;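 active means activation above the mean over all tested compounds plus 3 SD, cut at about 0.9% in these data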;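 further: 0% = DMSO-only wells and 100% = 3 µM delta7-dafachronic acid wells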
# hgDAF-12 ag = H. glycines DAF-12 receptor agonists, primary screen, cell-based, luminescence, HEK293, GAL4 fusion, UAS-luciferase; Nuclear hormone receptor DAF-12 (Heterodera glycines), GAL4 fusion; HEK293 GAL4-hgDAF12 UAS-luciferase reporter, agonist luminescence; normalized to butyrate control; activation, % at 6.8 µM; 370,000 compounds, 1.8% hits; AID 687014, 2013;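 active means activation above a cutoff set at the mean of all screened compounds plus 3 SD, cut at about 10% in these data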;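 further: 0% = DMSO wells and 100% = sodium butyrate wells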
# Numbers without * were called inactive; . = not tested or not shown.
SMILES,DAX1 inh-1,DAX1 inh-2,hcDAF-12 act,ssDAF-12 act,hgDAF-12 ag
Cc1ccc(Cc2c(-c3ccc(C)cc3)nc3ccc(Cl)cn23)cc1,3.8*,2,2,0,7
Cc1csc(SC(C)C(=O)Nc2ccc(S(=O)(=O)N3CCCC3)cc2)n1 (stereo unspecified),2,-1,-1,-1,4
Cc1cccc(Cn2cc(COC(=O)Nc3ccc(F)cc3)nn2)c1,1,.,-2,-1,-2
CCc1ccc(N2C(=O)C[C@@](C#N)(C(=O)OC)[C@H]2c2ccccc2)cc1,1,.,0,-1,-6
Cc1ccc(NC(=O)c2ncn(CCCNCC3CCCCC3)n2)cc1C,3.9*,0,-1,0,7
CCOC(=O)[C@]12CCCC=C1N(CCCOC)C(=O)[C@@H]2CC(=O)NCc1ccc(OC)c(OC)c1,-1,.,-2,-1,-2
O=C(Nc1ccc2ccccc2c1)c1cccc2ccccc12,2,0,0,0,8
Cc1ccc(Cc2c(-c3ccc(Cl)cc3)nc3ccc(Cl)cn23)cc1,2,3,-1,0,4
CN(C)c1ccc(/C=C/C(=O)c2ccccc2O)cc1,2,5.8*,1,0,11*
N/C(=N\OC(=O)c1ccc2c(c1)OCO2)c1cccc([N+](=O)[O-])c1,0,0,3,-1,3
CCOC(=O)c1c(-c2ccccc2)nc2cc(C)ccn12,1,4.6*,-1,-2,7
CC(=O)Cc1nsc(Nc2ccc3c(c2)OCCO3)n1,1,2,2,0,12*
CSc1ccccc1NC(=O)Nc1ccccc1,0,-1,0,-1,3
COCCCNC(=S)N1CCN(S(=O)(=O)c2ccc(OC)cc2)CC1,0,1,-1,-1,-1
CCCCOCCCNC(=O)C[C@H]1C[C@@]2(C(=O)OC)C(=C[C@H](COCc3ccccc3)O[C@@H]2C)N(Cc2ccco2)C1=O,-2,.,1,-1,5
O=C(/C=C/c1ccc2c(c1)OCCCO2)c1ccccc1O,2,3,2,0,11*
CCn1c(C)nc2cc(C(=O)NNC(=S)Nc3ccc(F)cc3)ccc21,3.7*,2,1,0,10
CCC1CCc2c(sc(NC(=O)c3ccoc3C)c2C(N)=O)C1 (stereo unspecified),-1,-1,5.9*,-1,5
O=C(Nc1ccc(F)cc1)c1ccccc1NC(=O)C1CC=CCC1C(=O)O (stereo unspecified),1,0,1,-1,5
Cc1ccc(Cc2c(-c3ccccc3)nc3c(Cl)cc(C(F)(F)F)cn23)cc1,1,.,2,1.7*,2
CCn1c(SCC(=O)Nc2cccc3ccccc23)nnc1-c1cccs1,-2,.,-1,-1,2
CN(C(=O)c1cc(-c2ccccc2)on1)C1CCCCC1,3,3,2,0,11*
COc1cc(C(=O)Nc2ccc(C)cc2)c2ccccc2n1,0,-2,5.7*,1,0
COc1ccc(/C=C/C(=O)OCC(=O)Nc2ncc(Cl)cc2Cl)cc1,-1,0,2,1.1*,0
CC(=O)c1c(C)[nH]c(C(=O)Nc2ccc(Cl)cc2F)c1C,2,2,2,0,11*
SMILES,DAX1 inh-1,DAX1 inh-2,hcDAF-12 act,ssDAF-12 act,hgDAF-12 ag
N#C/C(=C\c1ccc[nH]1)C(=O)Nc1ccccc1[N+](=O)[O-],2,1,3,0,10
O=C(O)/C=C/c1cnc2ccccc2n1,0,0,2,-1,2
Cc1cc(C(=O)O)ccc1N/C=C1\CCCC(C)C1=O (stereo unspecified),2,-1,3,1,11*
Cc1ccc(/C=C/C(=O)c2ccccc2O)cc1,0,3,-2,-1,1
C=CCn1c(SCC(=O)NCC2CCCO2)nc2c([nH]c3ccccc32)c1=O (stereo unspecified),0,0,1,0,3
Cc1ccc2nc(N)nnc2c1,0,2,0,-1,2
OC[C@H]1O[C@@H]2O[C@H]3[C@H](O)[C@@H](O)[C@@H](O[C@H]4[C@H](O)[C@@H](O)[C@@H](O[C@H]5[C@H](O)[C@@H](O)[C@@H](O[C@H]6[C@H](O)[C@@H](O)[C@@H](O[C@H]7[C@H](O)[C@@H](O)[C@@H](O[C@H]1[C@H](O)[C@H]2O)O[C@@H]7CO)O[C@@H]6CO)O[C@@H]5CO)O[C@@H]4CO)O[C@@H]3CO,1,.,2,-1,2
O=C(NC(=S)NC1CCCCCC1)c1cncc(Br)c1,2,1,2,-1,11*
Cc1cccc(-n2ccnc2CN2CCN(C3CCCC3)C(CCO)C2)c1 (stereo unspecified),0,2,-1,-1,-2
COc1ccc(C(=O)NNC(=O)CSc2ccccc2)cc1,1,4.5*,0,-2,-2
COc1ccc(C(=O)COC(=O)[C@@H](NS(=O)(=O)c2ccccc2)C(C)C)cc1,-1,-1,0,-1,-2
Cc1csc(SC(C)C(=O)NCC2CCCCC2)n1 (stereo unspecified),0,1,1,1.0*,-1
CC(=O)c1c(C)[nH]c(C(=O)Nc2ccc(Cl)c(S(=O)(=O)N(C)C)c2)c1C,2,10.0*,2,-1,6
Cc1ccc(-c2[nH]c3ccccc3c2SCCN)cc1,1,2,6.0*,1.2*,4
O=C(N/N=C/c1cn(-c2ccccc2)nc1-c1ccc2c(c1)OCCO2)c1ccncc1,1,0,-1,-1,10*
COc1ccc(-n2ccnc2CN2CCN(C3CCCC3)C(CCO)C2)cc1 (stereo unspecified),0,4.7*,-1,-2,3
C[C@@H](c1ccccc1)N1C[C@@H](COCc2ccccc2)Oc2cc(N3CCC[C@H]3C(N)=O)ccc2S1(=O)=O,1,.,1,4.2*,3
CCCc1nc2ccc(C)cn2c1Cc1ccsc1,2,.,5.6*,0,5
CN1Cc2c(N3CCOCC3)nc3sc(C(=O)c4ccc(Br)cc4)c(N)c3c2CC1(C)C,0,.,-1,-1,3
CCOc1ccc(NC(=O)Nc2ccccc2SC)cc1,2,4.5*,4,-1,11*
CCOc1ccc(NC(=O)c2cccc3ccccc23)cc1,-1,-1,-1,-2,10
O=C(/C=C/c1cccc(F)c1)OCC(=O)N1CCCc2ccccc21,2,0,1,-1,2
O=[N+]([O-])c1ccc(OCCCCCN2CCOCC2)cc1,0,5.0*,4,0,7
CCOc1cc(C2NN=C(c3ccccc3)S2)ccc1OCc1ccc(F)cc1 (stereo unspecified),2,3,4,1.1*,12*
CCC(=O)N1N=C(c2ccc(Cl)cc2)CC1c1ccco1 (stereo unspecified),0,5.8*,-1,-2,1

# Source: PubChem BioAssay (The Scripps Research Institute Molecular Screening Center)
